Measurements published in PubChem BioAssay (EPA / NIEHS).
“And” between values parts separate entries of the source, which are not always exact repeats. Equal values may be shown once. Results filed as inconclusive are left out. A structure can be active in one record and inactive in another. The source made the active and inactive calls. How the source made its calls: active means hit-call score of the fitted dose curve at least 0.9, where 1 is the maximum; inconclusive means response in the unintended direction; inactive means score below 0.9.

assay: ACEA_AR_antagonist_AUC_viability: ACEA Biosciences xCELLigence Real-Time Cell Analysis on Androgen Receptor Antagonism for Viability (AID 2283776);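 further: area under impedance growth curve at 80 h after dosing as viability; hits lower the growth signal relative to DMSO meaning cytotoxicity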
Description: ACEA_AR_antagonist is a cell-based, single-readout assay that uses 22Rv1, a human prostate cancer cell line, with measurements taken at 80 hours after chemical dosing in a 384-well plate, although TO5 and TO6 (mc0.srcf) used a 96-well plate. Differences in plate size can be ignored given data normalization.ACEA_AR_80hr is one of two assay component(s) measured or calculated from the […] assay. It is designed to make measurements of real-time cell-growth kinetics, a form of growth reporter, as detected with electrical impedance signals by Real-Time Cell Electrode Sensor (RT-CES) technology.Data from the assay component ACEA_AR_antagonist_AUC_viability was analyzed in the positive analysis fitting direction relative to DMSO as the negative control and baseline of activity. Using a type of growth reporter, loss-of-signal activity can be used to understand changes in the viability. Furthermore, this assay endpoint can be referred to as a secondary readout, because this assay has produced multiple assay endpoints where this one serves a viability function. To generalize the intended target to other relatable targets, this assay endpoint is annotated to the cell cycle intended target family, where the subfamily is cytotoxicity.
The xCELLigence system Multi-E-Plate stations were used to measure the time-dependent response to chemicals. Each compound was tested in an eight-point, 1:4 serial dilution series starting at a maximum final concentration of 100 uM. A maximum starting concentration of 0.5% DMSO was present in the 100 uM chemical samples and was diluted along with the test article dilution series. The screen was performed in biological duplicate using two separate, 96-well, E-Plates 96 for each dilution series (n = 2). Positive controls (MG132 and testosterone) and a negative control (assay media) were tested in quadruplicate on each testing plate. Then, 0.5% and 0.125% DMSO were tested in duplicates in each plate to serve as solvent controls for the 2 highest concentrations of testing compounds: 100 uM and 25 uM. Reference compounds were tested with 8 concentrations with 1:5 serial dilutions. All screening was carried out by ACEA Biosciences, Inc. (San Diego, CA). 22Rv1 cells purchased from ATCC were maintained in media supplemented with 10% fetal bovine serum (FBS). Before screening, 22Rv1 cells were preconditioned in assay medium. Cells were then detached and seeded in E-Plates 96 in assay medium. After overnight monitoring of growth once every hour, compounds were added to […] cells and remained in the medium until the end of the experiment. Cellular responses were then recorded once every 5 min for the first 5 h, and once every hour for an additional 100 h.

Row | Structure (SMILES) | AC50 | outcome
1 | CCC(C)(NC(=O)c1cc(Cl)c(C)c(Cl)c1)C(=O)CCl (stereo not given) | 22 µM (active) | –
2 | COP(=S)(OC)Oc1ccc([N+](=O)[O-])cc1 | – | inactive
3 | C#CCN1C(=O)COc2cc(F)c(N3C(=O)C4=C(CCCC4)C3=O)cc21 | 50 µM (active) | –
4 | CCC(C)Nc1c([N+](=O)[O-])cc(C(C)(C)C)cc1[N+](=O)[O-] (stereo not given) | 36.6 µM (active) | –
5 | C[C@H]1[C@H](c2ccc(Cl)cc2)SC(=O)N1C(=O)NC1CCCCC1 | 12.4 µM (active) | –
6 | CCC(C)(C)C(=O)OC1=C(c2ccc(Cl)cc2Cl)C(=O)OC12CCCCC2 | – | inactive
7 | CC(C)(C)C(O)/C(=C\c1ccc(Cl)cc1Cl)n1cncn1 (stereo not given) | 20.3 µM (active) | –
8 | CCOCN(C(=O)CCl)c1c(C)cccc1CC | 40.9 µM (active) | –
9 | COP(=S)(OC)Oc1ccc(SC)c(C)c1 | 33.5 µM (active) | –
10 | CCCN(CCC)c1c([N+](=O)[O-])cc(C(F)(F)F)cc1[N+](=O)[O-] | 50 µM (active) | –
11 | O=S(=O)(O)C(F)(F)C(F)(F)C(F)(F)C(F)(F)C(F)(F)C(F)(F)C(F)(F)C(F)(F)F | 31.4 µM (active) and 67.5 µM (active) | –
12 | CC1(c2ccc(Oc3ccccc3)cc2)OC(=O)N(Nc2ccccc2)C1=O (stereo not given) | 0.883 µM (active) | –
13 | CNC(=O)CSP(=S)(OC)OC | – | inactive
14 | O=[N+]([O-])c1c(Cl)c(Cl)c(Cl)c(Cl)c1Cl | 50 µM (active) | –
15 | O=S1OCC2C(CO1)C1(Cl)C(Cl)=C(Cl)C2(Cl)C1(Cl)Cl (stereo not given) | 17.2 µM (active) | –
16 | CC(C)(C)C(O)C(Oc1ccc(Cl)cc1)n1cncn1 (stereo not given) | 39.9 µM (active) | –
17 | Oc1ccc(Cl)cc1Cc1ccccc1 | 13.8 µM (active) | –
18 | O=C(O)C(F)(F)C(F)(F)C(F)(F)C(F)(F)C(F)(F)C(F)(F)C(F)(F)F | 37.7 µM (active) | inactive
19 | CCc1ccc(C(=O)NN(C(=O)c2cc(C)cc(C)c2)C(C)(C)C)cc1 | 50 µM (active) | –

Row | Structure (SMILES) | AC50 | outcome
20 | ClC1C(Cl)C(Cl)C(Cl)C(Cl)C1Cl (stereo not given) | 37.8 µM (active) | inactive
21 | COP(=O)(OC)OC=C(Cl)Cl | – | inactive
22 | CNC(=O)/C=C(\C)OP(=O)(OC)OC | – | inactive
23 | CCN(CC)C(=O)SCc1ccc(Cl)cc1 | 65.8 µM (active) | –
24 | O=C(Nc1ccccc1)Nc1cnns1 | 50 µM (active) | –
25 | CNC(=O)Oc1ccccc1OC(C)C | – | inactive
26 | OCCOc1ccccc1 | – | inactive
27 | N#CN | – | inactive
28 | Oc1cc(Cl)ccc1Oc1ccc(Cl)cc1Cl | 12.9 µM (active) | –
29 | CC1(C)C(C=C(Cl)Cl)C1C(=O)OC(C#N)c1ccc(F)c(Oc2ccccc2)c1 (stereo not given) | 30.1 µM (active) | –
30 | CCCN(CCOc1c(Cl)cc(Cl)cc1Cl)C(=O)n1ccnc1 | 57.1 µM (active) | –
31 | Cc1[nH]c(=O)n(C(C)(C)C)c(=O)c1Cl | – | inactive
32 | CC(C)OC(=O)Nc1cccc(Cl)c1 | 50 µM (active) | –
33 | O=C(O)COc1ccc(Cl)cc1Cl | – | inactive
34 | COc1nn(CSP(=S)(OC)OC)c(=O)s1 | 92.6 µM (active) | –
35 | O=[N+]([O-])/N=C1\NCCN1Cc1ccc(Cl)nc1 | – | inactive
36 | O=C(O)CCCOc1ccc(Cl)cc1Cl | – | inactive
37 | CC(C)N(C(=O)COc1nnc(C(F)(F)F)s1)c1ccc(F)cc1 | 50 µM (active) | –
38 | CNC(=O)Oc1cccc(N=CN(C)C)c1 | – | inactive
